Test results reported in article PMC5540273 (PLoS ONE, 2017).

system: CSNK1D; details: concentration: 1 μM, replicates: in singlicate; n = 1
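Note: KINOMEscan kinase panel screen.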

| SMILES | %Inh |
| --- | --- |
| CCc1nc(-c2cccc(C)c2)c(-c2ccncc2)s1 | 68% |
| COc1cc(OC)cc(-c2cc3cnc(N)nc3nc2NC(=O)NC(C)(C)C)c1 | 0% |
| Nc1ncnc2c1ncn2-c1cccc(F)c1 [SKF-97560] | 26% |
| COc1cc2ncn(-c3cc(OCc4ccncc4)c(C(N)=O)s3)c2cc1OC [GSK336313] | 8% |
| Fc1cccc(CSc2nnc(-c3ccc4c(c3)CCO4)o2)c1 | 0% |
| CCC(=O)c1c(-c2ccccc2)c2cc(Cl)ccc2c(=O)n1Cc1cc(S(C)(=O)=O)n(CCC(C)(C)O)n1 | 8% |
| CCn1c(-c2ccoc2)nc2cnccc21 [SB-733887] | 12% |
| CCc1ccc(-c2ccc3c(c2)-c2nn(C)cc2S(=O)(=O)N3C)cc1 | 0% |
| COc1ccc(-c2coc3ccc(-c4nnc(SCc5cccc(C#N)c5)o4)cc23)cc1 | 0% |
| COC(=O)c1c(-c2ccccc2)c2cc(C)ccc2c(=O)n1Cc1ccccc1 | 0% |
| Cl.NS(=O)(=O)c1cccc(Nc2cc(-c3ccc(F)cc3)n[nH]2)c1 [GW824645] | 0% |
| COC(=O)c1c(-c2ccccc2)c2cc(Br)ccc2c(=O)n1Cc1ccc(NC(=O)CCC(=O)O)cc1 | 0% |
| COc1ccc(CNC(=O)NC2CCN(c3ccnc(Nc4ccc(F)cc4)n3)C2)cc1 (stereo not shown) [GSK1379706] | 29% |
| CCS(=O)(=O)c1ccc(OC)c(Nc2ncc(-c3ccc(F)cc3)o2)c1.Cl [GW591947] | 18% |
| Cc1nn2c(=O)cc(N3CCOCC3)nc2n1Cc1cccc(Cl)c1Cl [GSK2342769] | 4% |
| CCS(=O)c1ccc(-c2coc3ccc(-c4nnc(C)o4)cc23)cc1 (stereo not shown) | 0% |
| COc1cc(Nc2nccc(N3CCC(NC(=O)C(C)c4ccc(Cl)cc4)C3)n2)cc(OC)c1OC (stereo not shown) [GSK1379757] | 0% |
| COc1cc2ncn(-c3cc(OCc4ccncc4Br)c(C(N)=O)s3)c2cc1OC [GW854278] | 8% |
| Cl.c1ccc(Cn2cnc3cc(Nc4ncnc5ccccc45)ccc32)cc1 [GW272142] | 16% |

| SMILES | %Inh |
| --- | --- |
| CCC(=O)c1c(-c2ccccc2)c2cc(Cl)ccc2c(=O)n1Cc1cc(C(=O)NC2CC2)n(C)n1 | 0% |
| Nc1nccc2scc(-c3ccc4c(c3)CCN4C(=O)Cc3ccccc3)c12 [GSK2576924] | 13% |
| COc1ccc(-c2cc3c(C)nc(N)nc3n([C@H]3CC[C@H](O)CC3)c2=O)cn1 | 0% |
| Nc1nc(-c2ccccc2F)c(-c2ccnc3ccccc23)s1 [GW560459] | 66% |
| COc1cccc(C2=C(N(C)c3ccccc3)C(=O)NC2=O)c1 [SB-334865] | 15% |
| CCn1c(-c2nonc2N)nc2ccccc21 [SB-693162/GW549034] | 7% |
| COc1cc2nccc(Nc3ccc(OCc4ccc(NC(C)=O)cc4)cc3)c2cc1OC.Cl [GW440135] | 0% |
| Cc1ccc(Oc2ccc(Nc3ncnc4cc[nH]c34)cc2C)cn1 | 0% |
| O=C(Nc1n[nH]c2cc(-c3ccccc3F)ccc12)C1CC1 [SB-733371] | 0% |
| O=C1NC(=O)C(c2ccccc2)=C1Nc1cccc(O)c1 [SB-390534] | 0% |
| COc1ccc(-c2cc3c(C)nc(N)nc3n([C@H]3CC[C@H](OCCO)CC3)c2=O)cn1 | 1% |
| Cn1c(=O)c(F)c(Nc2ccc(I)cc2F)c2c(=O)n(OC[C@H](O)CO)cnc21 | 12% |
| Nc1n[nH]c2ncc(-c3ccccc3)cc12 [SB-517081] | 30% |
| CCC(=O)c1c(-c2ccccc2)c2cc(Cl)ccc2c(=O)n1Cc1cc(S(C)(=O)=O)n(CC(N)=O)n1 | 0% |
| Nc1ncnc2c1ncn2-c1ccc(Cl)cc1 [AH2635] | 9% |
| Cc1nnc(-c2ccc3ncn(-c4ccc(S(C)=O)cc4)c3c2)o1 (stereo not shown) | 9% |
| COc1cc2ncn(-c3cc(OCc4ccc(S(C)(=O)=O)cc4)c(C(N)=O)s3)c2cc1OC [GW869979] | 0% |
| CCC(=O)c1c(-c2ccccc2)c2cc(Cl)ccc2c(=O)n1Cc1ccc(C(=O)O)cc1 | 0% |
